# Assay results published in ChEMBL document CHEMBL3988442, “University of Dundee, Small-Polar-MMV Screening Library” (2021).
# For some of these results: Entries with a potency or affinity are not part of this list.
# Tests used:
# Design in all cases: scale not given: direction of the effect not stated beside the values
# [1] = target: Protein translocase subunit SecA (Escherichia coli (strain K12)) (UniProt P10408); test: Assay to Identify E. coli SecA ATPase Inhibitors; assay type: functional; settings: 30 µM
# [2] = target: T1, Ubiquitin-activating enzyme e1, putative (Leishmania donovani (strain BPK282A1)) (UniProt E9BSI1); test: Leishmania donovani Ubiquitin Activating Enzyme (LdE1); assay type: functional; settings: 30 µM
# T1 sequence (whole entry): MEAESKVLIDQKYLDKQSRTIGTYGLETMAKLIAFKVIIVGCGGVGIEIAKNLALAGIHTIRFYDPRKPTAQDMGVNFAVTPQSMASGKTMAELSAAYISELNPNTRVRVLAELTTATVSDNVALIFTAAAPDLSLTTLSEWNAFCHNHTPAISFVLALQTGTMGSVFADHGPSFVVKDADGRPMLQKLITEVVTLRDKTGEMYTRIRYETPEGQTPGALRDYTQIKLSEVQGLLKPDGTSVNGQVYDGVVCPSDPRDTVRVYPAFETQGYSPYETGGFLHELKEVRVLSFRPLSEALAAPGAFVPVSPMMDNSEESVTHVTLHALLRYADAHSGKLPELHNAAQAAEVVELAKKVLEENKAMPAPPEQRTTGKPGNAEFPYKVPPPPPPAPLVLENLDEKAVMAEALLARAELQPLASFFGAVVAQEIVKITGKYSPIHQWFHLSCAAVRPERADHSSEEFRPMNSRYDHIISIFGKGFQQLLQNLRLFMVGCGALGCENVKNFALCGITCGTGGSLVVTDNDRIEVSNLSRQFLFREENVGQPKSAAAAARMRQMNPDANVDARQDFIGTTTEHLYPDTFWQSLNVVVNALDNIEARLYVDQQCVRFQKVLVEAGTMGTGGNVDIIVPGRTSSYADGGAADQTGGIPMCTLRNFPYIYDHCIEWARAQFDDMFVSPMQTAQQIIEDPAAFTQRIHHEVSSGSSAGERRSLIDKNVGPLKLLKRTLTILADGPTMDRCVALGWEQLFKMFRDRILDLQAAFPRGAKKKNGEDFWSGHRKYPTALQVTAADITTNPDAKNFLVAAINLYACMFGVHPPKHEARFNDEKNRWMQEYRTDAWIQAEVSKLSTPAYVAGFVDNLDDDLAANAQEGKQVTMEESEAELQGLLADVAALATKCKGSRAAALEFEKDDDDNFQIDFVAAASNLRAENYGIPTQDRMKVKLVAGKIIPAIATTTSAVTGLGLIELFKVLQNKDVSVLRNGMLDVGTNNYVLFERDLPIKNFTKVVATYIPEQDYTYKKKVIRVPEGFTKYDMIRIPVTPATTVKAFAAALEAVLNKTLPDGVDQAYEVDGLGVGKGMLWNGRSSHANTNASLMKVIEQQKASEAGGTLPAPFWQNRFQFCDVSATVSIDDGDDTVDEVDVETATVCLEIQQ
# [3] = target: Sialic acid-binding Ig-like lectin 9 (Homo sapiens) (UniProt Q9Y336); test: Hs-Siglec9 ALPHAscreen SOP 20170721; settings: 10 µM
# Trypanosoma cruzi = test: Trypanosoma cruzi phosphomannomutase and mannose-1-phosphate guanylyltransferase assay; assay type: functional; settings: 10 µM
# [4] = target: T2, Arginase-2, mitochondrial (Homo sapiens) (UniProt P78540); test: in vitro enzyme assay to detect the production of urea directly proportional to the activity of Arginase II; assay type: functional; settings: 33.3 µM; also: in the data most compounds retested in dose-response had high values
# T2 sequence (whole entry): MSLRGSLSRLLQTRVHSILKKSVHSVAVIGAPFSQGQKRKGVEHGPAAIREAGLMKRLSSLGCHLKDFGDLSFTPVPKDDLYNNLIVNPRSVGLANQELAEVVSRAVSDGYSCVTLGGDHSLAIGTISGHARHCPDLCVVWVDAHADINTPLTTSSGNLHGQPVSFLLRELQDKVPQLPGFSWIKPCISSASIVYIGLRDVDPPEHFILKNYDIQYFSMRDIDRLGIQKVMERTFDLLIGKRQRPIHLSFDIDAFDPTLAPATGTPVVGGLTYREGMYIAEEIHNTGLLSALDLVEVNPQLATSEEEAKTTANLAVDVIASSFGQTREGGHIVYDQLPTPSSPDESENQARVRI
# [5] = target: T3, Proteasome subunit beta (Trypanosoma cruzi) (UniProt O96673); test: Trypanosoma cruzi proteasome chymotrypsin-like activity (TcProtChymo) assay.; also: in the data most compounds retested in dose-response had high values; assay type: functional; settings: 9.37 µM
# T3 sequence (whole entry): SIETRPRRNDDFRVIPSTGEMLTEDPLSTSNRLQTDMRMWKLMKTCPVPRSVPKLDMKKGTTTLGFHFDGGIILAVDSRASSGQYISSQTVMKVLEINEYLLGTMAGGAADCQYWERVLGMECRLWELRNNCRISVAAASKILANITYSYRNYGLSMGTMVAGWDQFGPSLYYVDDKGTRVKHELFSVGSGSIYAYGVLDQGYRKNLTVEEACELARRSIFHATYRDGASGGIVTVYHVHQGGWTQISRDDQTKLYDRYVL
# Homo sapiens = species: Homo sapiens; test: To identify inhibition of the IFN signalling (Jak-Stat) pathway via expression of an eGFP reporter gene under the control of an IFN-stimulated response element (ISRE) containing MxA promoter.; assay type: functional; settings: 30 µM
# [6] = target: T4, Tyrosyl-tRNA synthetase, putative (Trypanosoma cruzi (strain CL Brener)) (UniProt Q4DSP6); test: Trypanosoma cruzi tyrosyl tRNA synthetase (TcYRS) _High Tyrosine SOP; assay type: functional; settings: 30 µM; also: in the data most compounds retested in dose-response had high values
# T4 sequence (whole entry): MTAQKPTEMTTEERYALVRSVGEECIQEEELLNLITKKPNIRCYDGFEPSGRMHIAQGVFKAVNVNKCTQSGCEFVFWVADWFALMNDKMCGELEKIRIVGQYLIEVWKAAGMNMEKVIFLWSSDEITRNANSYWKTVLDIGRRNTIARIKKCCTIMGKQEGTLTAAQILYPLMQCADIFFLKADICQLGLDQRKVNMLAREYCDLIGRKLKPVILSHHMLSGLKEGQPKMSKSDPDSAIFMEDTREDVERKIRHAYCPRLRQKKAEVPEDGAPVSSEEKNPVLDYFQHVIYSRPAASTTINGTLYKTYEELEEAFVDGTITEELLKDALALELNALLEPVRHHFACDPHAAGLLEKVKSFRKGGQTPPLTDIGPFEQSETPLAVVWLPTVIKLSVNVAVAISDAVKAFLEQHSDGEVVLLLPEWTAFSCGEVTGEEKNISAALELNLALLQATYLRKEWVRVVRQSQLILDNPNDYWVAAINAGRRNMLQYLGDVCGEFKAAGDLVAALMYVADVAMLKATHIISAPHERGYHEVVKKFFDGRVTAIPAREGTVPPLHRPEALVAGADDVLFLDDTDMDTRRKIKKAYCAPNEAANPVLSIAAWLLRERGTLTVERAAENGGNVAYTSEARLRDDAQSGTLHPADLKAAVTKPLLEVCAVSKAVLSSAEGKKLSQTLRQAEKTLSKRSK
# [7] = target: T4, Tyrosyl-tRNA synthetase, putative (Trypanosoma cruzi (strain CL Brener)); test: Trypanosoma cruzi tyrosyl tRNA synthetase (TcYRS) SOP; assay type: functional; settings: 30 µM
# [8] = target: Chromo domain-containing protein 1 (Saccharomyces cerevisiae (strain ATCC 204508 / S288c) (Baker's yeast)) (UniProt P32657); test: ScCHD-1 Enzyme Inhibition Assay; assay type: functional; settings: 30 µM; also: in the data most compounds retested in dose-response had high values
# Chromo domain-containing protein 1 (Saccharomyces cerevisiae (strain ATCC 204508 / S288c) (Baker's yeast)), sequence (P32657 whole entry, the tested form may be a part): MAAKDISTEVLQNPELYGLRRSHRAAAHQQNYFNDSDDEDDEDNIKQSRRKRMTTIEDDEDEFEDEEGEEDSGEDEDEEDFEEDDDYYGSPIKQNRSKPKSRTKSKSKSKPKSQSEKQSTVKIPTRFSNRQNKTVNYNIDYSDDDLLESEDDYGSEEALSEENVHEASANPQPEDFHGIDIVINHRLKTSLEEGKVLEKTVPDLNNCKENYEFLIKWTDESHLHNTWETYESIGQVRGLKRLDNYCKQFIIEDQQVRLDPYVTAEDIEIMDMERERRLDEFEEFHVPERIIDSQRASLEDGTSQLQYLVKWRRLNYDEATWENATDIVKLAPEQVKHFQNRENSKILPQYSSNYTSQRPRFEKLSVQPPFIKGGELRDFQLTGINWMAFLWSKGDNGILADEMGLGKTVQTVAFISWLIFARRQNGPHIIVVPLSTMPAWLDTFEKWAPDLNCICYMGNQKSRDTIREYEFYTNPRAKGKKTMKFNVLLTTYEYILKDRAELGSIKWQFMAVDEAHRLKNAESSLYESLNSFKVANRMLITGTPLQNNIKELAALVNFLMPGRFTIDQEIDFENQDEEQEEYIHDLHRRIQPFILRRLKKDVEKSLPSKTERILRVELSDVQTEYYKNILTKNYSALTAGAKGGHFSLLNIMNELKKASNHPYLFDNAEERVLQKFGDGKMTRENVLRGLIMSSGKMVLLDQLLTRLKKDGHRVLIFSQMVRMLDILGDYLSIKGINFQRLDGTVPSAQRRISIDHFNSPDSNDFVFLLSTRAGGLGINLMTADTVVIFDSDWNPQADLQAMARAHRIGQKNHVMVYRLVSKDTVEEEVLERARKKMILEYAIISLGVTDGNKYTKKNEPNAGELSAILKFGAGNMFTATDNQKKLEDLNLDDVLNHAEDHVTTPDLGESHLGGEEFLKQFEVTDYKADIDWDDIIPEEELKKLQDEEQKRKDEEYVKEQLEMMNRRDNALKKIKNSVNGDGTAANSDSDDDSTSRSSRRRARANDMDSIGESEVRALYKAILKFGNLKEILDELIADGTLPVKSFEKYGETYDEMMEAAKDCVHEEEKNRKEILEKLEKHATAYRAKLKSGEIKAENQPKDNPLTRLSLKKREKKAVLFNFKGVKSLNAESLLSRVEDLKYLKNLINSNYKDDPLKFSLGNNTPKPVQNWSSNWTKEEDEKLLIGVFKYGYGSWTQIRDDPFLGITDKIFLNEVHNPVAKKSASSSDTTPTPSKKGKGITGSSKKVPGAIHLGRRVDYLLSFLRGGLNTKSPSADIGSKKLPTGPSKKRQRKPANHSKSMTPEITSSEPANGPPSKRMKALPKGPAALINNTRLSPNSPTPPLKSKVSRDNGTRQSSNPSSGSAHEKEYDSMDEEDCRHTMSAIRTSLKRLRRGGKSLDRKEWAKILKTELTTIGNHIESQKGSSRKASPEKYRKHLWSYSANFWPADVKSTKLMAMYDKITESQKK
# Protein translocase subunit SecA (Escherichia coli (strain K12)), sequence (P10408 whole entry): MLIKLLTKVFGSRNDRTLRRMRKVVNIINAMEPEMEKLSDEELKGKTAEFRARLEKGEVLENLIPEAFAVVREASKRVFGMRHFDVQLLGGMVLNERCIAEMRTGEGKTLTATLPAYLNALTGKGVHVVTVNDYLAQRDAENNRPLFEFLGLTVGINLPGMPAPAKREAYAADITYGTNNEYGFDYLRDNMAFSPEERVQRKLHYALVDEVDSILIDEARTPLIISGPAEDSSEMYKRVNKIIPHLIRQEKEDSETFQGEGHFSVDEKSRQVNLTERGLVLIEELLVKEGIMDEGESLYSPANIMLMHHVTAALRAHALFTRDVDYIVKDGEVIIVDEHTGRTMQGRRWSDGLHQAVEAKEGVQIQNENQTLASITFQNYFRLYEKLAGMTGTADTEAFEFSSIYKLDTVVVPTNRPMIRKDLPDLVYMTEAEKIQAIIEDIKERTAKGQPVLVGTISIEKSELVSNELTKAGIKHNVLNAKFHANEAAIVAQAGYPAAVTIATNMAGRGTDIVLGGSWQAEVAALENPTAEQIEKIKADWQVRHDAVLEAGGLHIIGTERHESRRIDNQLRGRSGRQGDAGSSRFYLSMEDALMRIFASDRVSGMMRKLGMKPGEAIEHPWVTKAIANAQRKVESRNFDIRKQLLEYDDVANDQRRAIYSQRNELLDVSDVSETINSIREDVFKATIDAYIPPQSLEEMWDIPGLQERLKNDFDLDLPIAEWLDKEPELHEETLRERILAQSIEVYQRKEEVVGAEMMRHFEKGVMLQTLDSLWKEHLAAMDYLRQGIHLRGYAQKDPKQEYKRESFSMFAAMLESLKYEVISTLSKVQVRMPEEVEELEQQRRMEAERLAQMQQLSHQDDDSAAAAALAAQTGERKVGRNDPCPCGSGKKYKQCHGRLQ
# Sialic acid-binding Ig-like lectin 9 (Homo sapiens), sequence (Q9Y336 whole entry): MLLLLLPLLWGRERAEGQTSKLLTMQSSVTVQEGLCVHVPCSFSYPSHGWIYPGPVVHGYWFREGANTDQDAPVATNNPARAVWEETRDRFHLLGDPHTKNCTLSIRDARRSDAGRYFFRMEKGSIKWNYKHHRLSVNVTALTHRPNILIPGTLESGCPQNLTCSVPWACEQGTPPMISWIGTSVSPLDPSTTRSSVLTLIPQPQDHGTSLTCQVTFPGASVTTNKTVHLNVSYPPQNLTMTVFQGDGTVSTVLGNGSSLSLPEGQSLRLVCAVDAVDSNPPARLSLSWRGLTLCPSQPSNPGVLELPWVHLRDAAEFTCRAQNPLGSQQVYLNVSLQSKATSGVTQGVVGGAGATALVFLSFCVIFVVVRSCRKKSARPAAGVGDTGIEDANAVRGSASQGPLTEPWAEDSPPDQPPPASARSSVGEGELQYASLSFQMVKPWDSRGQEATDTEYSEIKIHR
Structure (SMILES),Percent Effect [1] [%],Percent Effect [2] [%],Percent Effect [3] [%],Percent Effect (Trypanosoma cruzi) [%],Percent Effect [4] [%],Percent Effect [5] [%],Percent Effect (Homo sapiens) [%],Percent Effect [6] [%],Percent Effect [7] [%],Percent Effect [8] [%]
O=C(C1CCOCC1)N1CC[C@H]2C[C@@H](c3ccncn3)O[C@@H]2C1,-7.3,3.9,2.39,5.55,-6.48,13.7,-13.3,3.68,15.4,25.1
Cc1cccc(CN2CCc3nnc(CN4CCCC4=O)n3CC2)n1,-3.64,14.3,1.97,-2.06,-2.28,8.67,9.65,4.83,10,-8.05
CN1CCCC2(CCN(C(=O)CCn3cncn3)C2)C1=O (stereo not given),-9.37,2.7,4.1,4.17,5.94,12,-0.496,4.79,19.5,-0.366
Cn1cc(N2CC3(COCCN(Cc4ccsc4)C3)OCC2=O)cn1 (stereo not given),-9.04,-1.3,10.7,-1.46,0.405,2.21,6.9,4.74,-5.13,2.44
c1ccc(-c2nc(CN3CCOC(Cn4cccn4)C3)no2)cc1 (stereo not given),-2.84,2.67,-2.67,-3.01,4.43,7.38,4.88,5.79,12.8,-6.08
COc1cc(C)nc(N2CCN(C(=O)CNC(C)(C)C)CC2)n1,-1.19,5.13,-1.55,-1.22,4.51,-3.67,19.9,0.478,8.43,-2.39
COCC(=O)N1CCC2(CC1)CCN(Cc1ccccn1)C2=O,-4.26,-3.9,-5.87,-2.24,-3.64,1.5,-7.24,-2.63,-5.13,0.829
CCC1CN(C(=O)c2ccc(Cl)cc2O)CCN1C(C)C (stereo not given),-4.41,2.7,8.13,6.5,11.5,6.34,12.9,4.79,9.76,-3.73
CC1CCCCN1C(=O)CN1CCN(c2ccc3nncn3n2)CC1 (stereo not given),-3.43,15.4,1.72,7.42,-0.82,11.3,6.75,6.22,13.2,-7.79
COc1ccc2c(c1)OC1(CCN(Cc3ccc(F)cc3)CC1)CC2=O,-2.19,14.3,-1.29,2.63,2.74,9.36,24.9,2.9,2.5,-12.1
